PubChem BioAssay (NCATS)
Inconclusive results are not listed. The source made the active and inactive calls. Unless noted, calls follow the shape of the dose curve; as a rule, active = well fitted curve in either direction with a large enough effect (not every such curve was filed as active); inconclusive = small, poorly fitted or top-dose-only effect, or another doubt; inactive = flat fitted curve, though single readings scatter.

Columns and labels:
[1] = molecular target: Lysosomal acid glucosylceramidase (Homo sapiens) (UniProt P04062); experiment: Glucocerebrosidase-p2 (AID 348; in the data active = potency below about 10 µM; also: potency is read from the fitted curve at half-maximal effect); settings: purified GBA, blue fluorogenic substrate, 40 min
Method in brief: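 Compounds titrated from 0.6 nM upwards against 0.2 nM enzyme in pH 5.9 citric acid/KH2PO4, taurocholate, tween-20; blue fluorogenic substrate 80 uM, 40 min room temperature, stopped and read Ex 365/Em 440 for AC50.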

[2] = AP1 Signaling Pathway (AID 357); settings: ME-180 AP-1-bla reporter, EGF-induced, beta-lactamase ratio, 5 h; at 7.69 µM (top of the series) unless noted;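 also: ME-180 reporter cells stimulated with EGF at its EC50 level; % is scaled to controls: 0 for no effect and ±100 for the full control effect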
Method in brief: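 Modulation of EGF-driven AP-1 transcription was assessed with a beta-lactamase reporter in ME-180 cells. Compound and EC50 EGF were co-incubated 5 hours at 37 °C before 2.5-hour CCF4 loading at room temperature and dual-emission reading.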

[3] = NFAT Signaling Pathway (AID 444); settings: Jurkat NFAT-bla M1, carbachol, beta-lactamase ratio, 5 h; at 7.69 µM (top of the series) unless noted;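 also: carbachol stimulus at about its EC50 of 1 µM final; % is scaled to controls: 0 for no effect and ±100 for the full control effect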
Method in brief: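 Read-out: CCF4 FRET ratio (460 nm/530 nm) after 1 h RT dye loading, used for %activity and AC50 from titration series. Cells: Jurkat NFAT-β-lactamase/M1 line, treated with compound plus 1 uM carbachol for 5 h, 37 °C.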

[4] = Stat Signaling Pathway (AID 446); settings: ME-180 SIE beta-lactamase reporter, IL-6 stimulated, 5 h; at 7.69 µM (top of the series) unless noted;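 also: ME-180 cervical cancer cells given 40 pM IL-6 alongside compound; SIE-controlled beta-lactamase reporter measured as 460/530 nm FRET emission ratio; % is scaled to controls: 0 for no effect and ±100 for the full control effect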
Method in brief: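 Reporter line: ME-180 cervical carcinoma, SIE-beta-lactamase. Treatment: compound with 40 pM IL-6, 5 hrs, 37 C, in low-serum OPTI-MEM with 10 mM HEPES pH 7.3. Detection: 460/530 nm fluorescence.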

[5] = molecular target: Glucocorticoid receptor (Homo sapiens) (UniProt P04150); experiment: GR-GFP Redistribution (AID 450;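 active = compounds whose dose series gives a full or clear partial fitted curve of increased nuclear translocation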; also: potency is read from the fitted curve at half-maximal effect); settings: U2OS GR-GFP nuclear translocation, laser cytometry, 2 h
[6] = molecular target: Glucocorticoid receptor (Homo sapiens) (UniProt P04150); experiment: GR-EFC Redistribution (AID 451; calls by dose curve; also: potency is read from the fitted curve at half-maximal effect); settings: CHO-K1 GR-EFC translocation, beta-gal luminescence, 2 h
Method in brief: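 Translocation of GR-ED fusion to nuclear EA restores b-gal, read by luminescence after 1 h room-temperature detection. Engineered CHO-K1 biosensor cells, 1,000/well, exposed 2 h at 37 C to titrations up to 46 uM final.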

[7] = molecular target: Mitogen-activated protein kinase 10 (Mus musculus) (UniProt Q61831); experiment: JNK3 AlphaScreen Assay (AID 530); settings: JNK3 lysate, c-Jun phosphorylation; series mostly up to 11.4 µM;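 also: kinase came from lysate of stimulated human HepG2 cells; signal reports phosphorylation of biotinylated GST-cJun 1-79 at Ser73 with 10 µM ATP; % is scaled to controls: 0 for no effect and ±100 for the full control effect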
Method in brief: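 Compound titrations were preincubated 15 minutes at room temperature with substrate, antibody and pre-activated JNK3-containing HepG2 lysate. Reactions were started with 10 uM ATP and stopped with EDTA-containing bead buffer for AlphaScreen detection.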

[8] = molecular target: 3',5'-cyclic-AMP phosphodiesterase 4B (Homo sapiens) (UniProt Q07343); experiment: qHTS Assay for Inhibitors of PDE-IV (AID 607; active = well fitted activation curve with a large enough effect in the main read-out, with a control signal flat, not every such curve was filed as active; also: % of control where 0% means no effect); settings: HEK293 ACTOne CNG channel cells, membrane potential fluorescence; series mostly up to 22.9 µM
Method in brief: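 Cell-based read-out of cAMP via a modified cyclic nucleotide-gated channel and membrane potential dye (535/590 nm) in HEK293 cells expressing PDE4 endogenously. Compounds tested up to 22.9 uM final; 100 uM RO 20-1724 reference.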

Chain of Lysosomal acid glucosylceramidase (Homo sapiens) (P04062 whole entry, looked up): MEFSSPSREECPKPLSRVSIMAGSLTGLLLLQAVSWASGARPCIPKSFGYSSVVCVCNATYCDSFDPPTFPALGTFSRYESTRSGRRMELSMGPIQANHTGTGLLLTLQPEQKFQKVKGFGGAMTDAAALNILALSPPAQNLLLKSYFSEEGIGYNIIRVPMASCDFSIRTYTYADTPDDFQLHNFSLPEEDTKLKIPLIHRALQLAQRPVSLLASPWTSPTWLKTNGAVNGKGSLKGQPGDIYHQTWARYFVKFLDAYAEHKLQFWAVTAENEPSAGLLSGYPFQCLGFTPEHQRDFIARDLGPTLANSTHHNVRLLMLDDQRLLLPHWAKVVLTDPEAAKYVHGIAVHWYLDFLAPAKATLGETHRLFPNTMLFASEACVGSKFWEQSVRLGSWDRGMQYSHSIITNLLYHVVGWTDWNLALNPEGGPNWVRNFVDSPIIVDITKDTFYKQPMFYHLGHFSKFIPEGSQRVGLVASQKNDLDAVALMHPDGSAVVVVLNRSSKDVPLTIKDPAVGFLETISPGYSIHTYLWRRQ
Chain of 3',5'-cyclic-AMP phosphodiesterase 4B (Homo sapiens) (Q07343 whole entry, looked up): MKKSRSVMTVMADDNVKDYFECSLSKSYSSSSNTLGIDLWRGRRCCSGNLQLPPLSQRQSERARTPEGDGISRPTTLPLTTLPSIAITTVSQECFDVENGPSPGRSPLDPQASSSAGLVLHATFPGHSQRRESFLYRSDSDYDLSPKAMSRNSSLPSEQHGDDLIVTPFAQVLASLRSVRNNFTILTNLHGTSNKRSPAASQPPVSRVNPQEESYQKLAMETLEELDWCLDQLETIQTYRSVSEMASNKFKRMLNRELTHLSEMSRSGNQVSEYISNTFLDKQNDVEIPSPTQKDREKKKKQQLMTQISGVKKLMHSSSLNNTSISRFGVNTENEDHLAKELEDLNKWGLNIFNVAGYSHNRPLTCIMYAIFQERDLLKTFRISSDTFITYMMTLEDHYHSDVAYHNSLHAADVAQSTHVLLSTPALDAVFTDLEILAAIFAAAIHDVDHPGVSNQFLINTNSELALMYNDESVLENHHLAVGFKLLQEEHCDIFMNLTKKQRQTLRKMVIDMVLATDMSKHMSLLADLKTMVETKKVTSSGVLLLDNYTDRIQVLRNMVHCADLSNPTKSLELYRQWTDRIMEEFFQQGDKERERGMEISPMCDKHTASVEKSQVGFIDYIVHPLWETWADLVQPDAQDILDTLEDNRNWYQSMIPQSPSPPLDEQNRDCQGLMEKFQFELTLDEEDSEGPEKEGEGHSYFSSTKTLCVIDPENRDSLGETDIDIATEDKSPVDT
Chain of Glucocorticoid receptor (Homo sapiens) (P04150 whole entry, looked up, the tested form may be a part): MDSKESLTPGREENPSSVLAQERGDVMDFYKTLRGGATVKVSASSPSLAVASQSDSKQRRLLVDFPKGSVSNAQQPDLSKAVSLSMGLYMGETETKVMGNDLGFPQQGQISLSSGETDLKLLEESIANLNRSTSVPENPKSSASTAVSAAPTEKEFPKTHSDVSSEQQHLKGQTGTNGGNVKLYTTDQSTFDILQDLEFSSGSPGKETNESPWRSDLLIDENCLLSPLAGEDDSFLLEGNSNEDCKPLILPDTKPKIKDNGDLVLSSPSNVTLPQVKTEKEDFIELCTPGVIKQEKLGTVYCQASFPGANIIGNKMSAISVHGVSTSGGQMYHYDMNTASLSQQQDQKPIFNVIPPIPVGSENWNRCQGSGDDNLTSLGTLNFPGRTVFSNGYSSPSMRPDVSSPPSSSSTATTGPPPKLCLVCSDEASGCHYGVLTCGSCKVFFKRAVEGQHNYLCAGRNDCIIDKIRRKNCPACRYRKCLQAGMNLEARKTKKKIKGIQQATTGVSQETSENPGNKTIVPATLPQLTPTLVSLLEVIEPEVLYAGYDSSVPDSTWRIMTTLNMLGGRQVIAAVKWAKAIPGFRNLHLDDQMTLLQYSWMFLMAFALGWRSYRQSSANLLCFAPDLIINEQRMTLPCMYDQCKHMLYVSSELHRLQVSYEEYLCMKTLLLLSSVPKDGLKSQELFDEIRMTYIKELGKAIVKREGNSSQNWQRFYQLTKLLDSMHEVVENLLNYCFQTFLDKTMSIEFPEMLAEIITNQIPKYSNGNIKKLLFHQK

NS(=O)(=O)c1ccc(NC(=O)Nc2cccc3ccccc23)cc1
inactive: Potency [1] > 11.4 µM | activity change, negative = inhibition [2] -4.66% | activity change, negative = inhibition [3] 12.6% | activity, negative = inhibition [4] -9.73% | Potency [5] > 46 µM | Potency [6] > 9.22 µM | Potency [7] | Potency [8]

CC1(C)CCC(=O)N[C@H]1CC(=O)C[C@H]1NC(=O)CCC1(C)C
inactive: Potency [1] > 11.4 µM | activity change, negative = inhibition [2] -7.26% | activity change, negative = inhibition [3] 13% | activity, negative = inhibition [4] 3.06% | Potency [5] > 46 µM | Potency [6] > 9.22 µM | Potency [7] | Potency [8]

N[C@@H](Cc1cccc([N+](=O)[O-])c1)C(=O)O
inactive: Potency [1] > 11.4 µM | activity change, negative = inhibition [2] -0.119% | activity change, negative = inhibition [3] 0.16% | activity, negative = inhibition [4] 0.761% | Potency [5] > 46 µM | Potency [6] > 9.22 µM | Potency [7] | Potency [8]

N=C(N)SCCON1C(=O)c2ccccc2C1=O
inactive: Potency [1] > 11.4 µM | activity change, negative = inhibition [2] 5.96% | activity change, negative = inhibition [3] -3.83% | activity, negative = inhibition [4] -5.8% | Potency [5] > 46 µM | Potency [6] > 9.22 µM | Potency [7] | Potency [8]

Cc1cc2c(=O)[nH]c(N)nc2nc1C
inactive: Potency [1] > 11.4 µM | activity change, negative = inhibition [2] 1.82% | activity change, negative = inhibition [3] 7.25% | activity, negative = inhibition [4] 9.62% | Potency [5] > 46 µM | Potency [6] > 9.22 µM | Potency [7] | Potency [8]

CC(=O)O[C@@H]1CC[C@]2(C)C(=C[C@@H]([C@@H]3C=C4C[C@@H](OC(C)=O)CC[C@]4(C)C4=C3[C@H]3C[C@@H]5O[C@@]6(CC[C@H](C)CO6)[C@@H](C)[C@@H]5[C@@]3(C)CC4)C3=C2CC[C@@]2(C)[C@H]4[C@@H](C)[C@]5(CC[C@H](C)CO5)O[C@@H]4C[C@H]32)C1
inactive: Potency [1] > 11.4 µM | activity change, negative = inhibition [2] 7.21% | activity change, negative = inhibition [3] 21% | activity, negative = inhibition [4] -1.63% | Potency [5] > 46 µM | Potency [6] > 9.22 µM | Potency [7] | Potency [8]

O=C(O)CCCCn1cnc2c(=S)nc[nH]c21
inactive: Potency [1] > 11.4 µM | activity change, negative = inhibition [2] 8.11% | activity change, negative = inhibition [3] 5.86% | activity, negative = inhibition [4] 6.11% | Potency [5] > 46 µM | Potency [6] > 9.22 µM | Potency [7] | Potency [8]

O=C(O)CCN1C(=S)CSC1=S
inactive: Potency [1] > 11.4 µM | activity change, negative = inhibition [2] -2.79% | activity change, negative = inhibition [3] 8.02% | activity, negative = inhibition [4] 10.1% | Potency [5] > 46 µM | Potency [6] > 9.22 µM | Potency [7] | Potency [8]

Cc1cccc(CNc2ncnc3[nH]ncc23)c1
inactive: Potency [1] > 11.4 µM | activity change, negative = inhibition [2] -1.11% | activity change, negative = inhibition [3] -3.71% | activity, negative = inhibition [4] -8.78% | Potency [5] > 46 µM | Potency [6] > 9.22 µM | Potency [7] | Potency [8]

Cc1ccn2c(CCc3nnc4cc(C)ccn34)nnc2c1
inactive: Potency [1] > 11.4 µM | activity change, negative = inhibition [2] 2.24% | activity change, negative = inhibition [3] 11% | activity, negative = inhibition [4] -6.72% | Potency [5] > 46 µM | Potency [6] > 9.22 µM | Potency [7] | Potency [8]

Cc1ccc(S(=O)(=O)OCC(=O)O)cc1
inactive: Potency [1] > 11.4 µM | activity change, negative = inhibition [2] 2.36% | activity change, negative = inhibition [3] 4.54% | activity, negative = inhibition [4] 5.39% | Potency [5] > 46 µM | Potency [6] > 9.22 µM | Potency [7] | Potency [8]

N#C[C@H](C(=O)O)C(c1c(Cl)cccc1Cl)[C@H](C#N)C(=O)O
inactive: Potency [1] > 11.4 µM | activity change, negative = inhibition [2] 1.46% | activity change, negative = inhibition [3] 5.02% | activity, negative = inhibition [4] 5.11% | Potency [5] > 46 µM | Potency [6] > 9.22 µM | Potency [7] | Potency [8]

CC(=O)Nc1ccc(-c2cc(C(=O)O)c3cc4ccccc4cc3n2)cc1
inactive: Potency [1] > 11.4 µM | activity change, negative = inhibition [2] 7.67% | activity change, negative = inhibition [3] 5.02% | activity, negative = inhibition [4] -2.25% | Potency [5] > 46 µM | Potency [6] > 9.22 µM | Potency [7] | Potency [8]

Cc1nc([N+](=O)[O-])cn1-c1nc2ccccn2c1[N+](=O)[O-]
inactive: Potency [1] > 11.4 µM | activity change, negative = inhibition [2] 2.55% | activity change, negative = inhibition [3] -3.74% | activity, negative = inhibition [4] 4.02% | Potency [5] > 46 µM | Potency [6] > 9.22 µM | Potency [7] | Potency [8]

NC1=N[C@H](c2ccc(Cl)cc2)N(c2ccc(S(=O)(=O)Nc3ncccn3)cc2)C(N)=N1
inactive: Potency [1] > 11.4 µM | activity change, negative = inhibition [2] -10.6% | activity change, negative = inhibition [3] -0.0424% | activity, negative = inhibition [4] -0.946% | Potency [5] > 46 µM | Potency [6] > 9.22 µM | Potency [7] | Potency [8]

C[N+](C)(C)CC(=O)N/N=C\c1ccncc1
inactive: Potency [1] > 11.4 µM | activity change, negative = inhibition [2] -2.8% | activity change, negative = inhibition [3] 3.32% | activity, negative = inhibition [4] 8.79% | Potency [5] > 46 µM | Potency [6] > 9.22 µM | Potency [7] | Potency [8]

O=c1ccc(-c2ccccc2)n[nH]1
inactive: Potency [1] > 11.4 µM | activity change, negative = inhibition [2] 1.12% | activity change, negative = inhibition [3] -2.18% | activity, negative = inhibition [4] -3.27% | Potency [5] > 46 µM | Potency [6] > 9.22 µM | Potency [7] | Potency [8]
